# About 100 (0.1%) of roughly 96,000 compounds were called active.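 The calls were made as follows: active = displacement above 50% at 20 µM plus a fluorescence interference ratio under 1.5; inactive = the rest.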 The full list was thinned out, with actives kept by preference. Results with a measured potency or affinity are listed apart.
# Molecular target: Bcl-2-like protein 10 (Homo sapiens) (UniProt Q9HD36)
# Experiment: displacers of TR3 peptide from Bcl-B, primary screen, selectivity assay for Bfl-1 inhibitor project, biochemical, fluorescence polarization, FITC-TR3 peptide (AID 748);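 also: plate controls were wells without compound for no effect and wells lacking Bcl-B protein for full effect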
# Details: FP displacement of FITC-TR3 peptide from Bcl-B; at 20 µM; hits give high values
row,SMILES,displacement
1,CCC(=NCC1CCCO1)c1c(O)n(-c2ccc(Cl)cc2)c(=O)[nH]c1=O (stereo not given),-1.5% (inactive)
2,O=C1OCCN1P(=O)(c1ccccc1)c1ccccc1,-1.2% (inactive)
3,O=c1cccc2n1CC1CC2CN(C(c2ccccc2)c2sc3ncnn3c2O)C1 (stereo not given),-0.3% (inactive)
4,ClC1=CCC2CN(CCN3CCCCC3)CC2C1 (stereo not given),67.7% (active)
5,COc1ccc(C(=O)C2(C)N(O)C(C)C(c3cccs3)=[N+]2[O-])cc1 (stereo not given),-5.6% (inactive)

# Reference: PubChem BioAssay AID748 (Sanford-Burnham Center for Chemical Genomics, 2007)
